Compound activity (PubChem BioAssay)
The list is not random: actives were taken first. Their share in the collection is about 1.9%.
Rev-erbA mod = modulates human Rev-erb alpha binding to DNA; P20393; Rev-erbα–FITC-DNA binding, fluorescence polarization, 90 min; activity, % at 10 µM; 0.79% of 370,000 active; AID 1259318;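 active = activity above about 14%, limit read from the data; passing the limit was not always enough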;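 note: 0% = DMSO wells with 35 nM protein and 100% = DMSO wells with 750 nM protein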
Target sequence (P20393 whole entry, looked up): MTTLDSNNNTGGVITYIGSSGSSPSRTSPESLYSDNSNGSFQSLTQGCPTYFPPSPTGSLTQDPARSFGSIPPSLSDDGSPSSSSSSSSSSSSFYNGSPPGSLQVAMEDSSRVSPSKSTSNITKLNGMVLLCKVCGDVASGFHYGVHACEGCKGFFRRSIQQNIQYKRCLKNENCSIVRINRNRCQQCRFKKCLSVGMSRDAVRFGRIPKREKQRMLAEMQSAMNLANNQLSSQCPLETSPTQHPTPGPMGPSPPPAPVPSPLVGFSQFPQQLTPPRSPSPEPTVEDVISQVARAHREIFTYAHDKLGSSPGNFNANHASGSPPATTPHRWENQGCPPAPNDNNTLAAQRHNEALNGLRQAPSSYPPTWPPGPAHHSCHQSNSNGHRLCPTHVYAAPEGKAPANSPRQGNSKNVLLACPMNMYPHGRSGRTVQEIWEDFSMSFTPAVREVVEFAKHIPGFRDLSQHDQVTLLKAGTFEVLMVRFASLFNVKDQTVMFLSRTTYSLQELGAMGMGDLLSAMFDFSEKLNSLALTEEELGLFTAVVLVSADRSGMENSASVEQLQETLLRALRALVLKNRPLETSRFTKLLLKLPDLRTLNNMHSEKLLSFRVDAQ
ZTA DNA inh = blocks Epstein-Barr virus ZTA, an EBNA-1 counter-screen | P03206 | ZTA-DNA binding, fluorescence polarization | inhibition, % at 11 µM | 0.15% of 320,000 active; in the data active = inhibition above about 33%
aDG glyco act = increases alpha dystroglycan glycosylation; activation, % at 10 µM; Pro5-aDG cells, alpha-DG glycosylation AlphaScreen (IIH6); 0% Pro5, 100% B10-LARGE cell signal; 0.22% of 360,000 active; AID 624168;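 active = activation of at least 8% versus controls, or a plate z-score of at least 8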;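 note: Pro5 are CHO cells carrying HIG-tagged alpha-DG that lacks glycosylation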
EBNA-1 inhibitor = blocks EBNA-1 binding to DNA; EBNA-1 DNA binding, fluorescence polarization; inhibition, % at 14.8 µM; 0.34% of 300,000 active; AID 1950; in the data active = inhibition above about 28%
NCF1 inh = blocks human p47phox regulatory protein of NADPH oxidases | p47phox/p22phox peptide binding, fluorescence polarization, 2 h | inhibition, % at 24.7 µM | 0.53% of 220,000 active;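 active = inhibition above about 30%, limit read from the data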;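 note: 0% = p47phox with labelled peptide and 100% = labelled peptide alone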
PG9 Ab binder = PG9 antibody binding by small molecule; 0.43% of 360,000 active; inhibition, % at 6.7 µM; TR-FRET gp120-PG9 antibody binding; in the data active = inhibition above about 8.5%
PG9 bind confirm = confirmation of small molecules binding HIV-1 gp120 antibody PG9; AID 651571; TR-FRET PG9 antibody binding, biochemical; inhibition, % at 6.7 µM; shares compounds with PG9 Ab binder; 90% of 1,500 active; in the data active = inhibition above about 9%
PGV04 Ab binding = counter-screen for PG9 binders: binding control antibody PGV04; shares compounds with PG9 Ab binder; TR-FRET PGV04 antibody-gp120 binding, biochemical; inhibition, % at 6.7 µM; 95% of 1,500 active; AID 651604; in the data active = inhibition above about 9.5%
PG9 binder DR = PG9 antibody binding, dose response | shares compounds with PG9 Ab binder | TR-FRET PG9 antibody-gp120 binding inhibition | IC50, µM | 95 tested, under 10 active; in the data active = IC50 below about 10 µM
PGV04 binding DR = counter-screen for PG9 binders: binding to control antibody PGV04 | shares compounds with PG9 Ab binder | TR-FRET binding to control antibody PGV04 | AID 651937 | IC50, µM | 20% of 95 active
PG126 DR counter = binds control antibody PG126 in PG9 counter-screen; IC50, µM; 20% of 95 active; AID 651939; shares compounds with PG9 Ab binder; TR-FRET binding to antibody PG126, counterscreen
Rev-erbA confirm = Rev-erb alpha (human) modulation, hit confirmation; AID 1259319; 61% of 3,000 active; Rev-erb alpha FITC-DNA binding, fluorescence polarization, 90 min; activation, % at 25 µM; shares compounds with Rev-erbA mod;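 active = activation at or above a set limit, or at least 3 SD above the negative control mean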;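 note: 0% = 35 nM protein with DMSO and 100% = 750 nM protein high control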
RORg counter = RORgamma DNA-binding activity, dose-response counter-screen; shares compounds with Rev-erbA mod; IC50, µM; AID 1259320; 8% of 910 active; purified RORgamma protein-FITC-DNA binding, fluorescence polarization;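 active = Compounds whose fitted half-maximal concentration for disrupting protein-DNA binding is below 10 micromolar; the record names Rev-erb in its text, so the target is in doubt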
* = called active by the depositor; i = inactive; · = not tested or not shown. Cut-off read from the data, not from the text of the source, unless noted: active = IC50 below about 9 µM; inactive = the rest.

SMILES	Rev-erbA mod	ZTA DNA inh	aDG glyco act	EBNA-1 inhibitor	NCF1 inh	PG9 Ab binder	PG9 bind confirm	PGV04 Ab binding	Rev-erbA confirm	others
CCCOc1ccc(C(=O)Nc2nc(C)c(Cc3ccc4c(c3)OCO4)s2)cc1	128*	-9	0	5	1	61*	25*	31*	83*	RORg counter=>40
CCC(=O)Nc1sc(Cc2ccc3c(c2)OCO3)c(C)c1C(N)=O	-4	8	0	-4	-6	-1	·	·	·
COc1ccc(NC(=O)CSc2nc(-c3ccc(C)cc3)cc(C(F)(F)F)c2C#N)cc1	24*	6	0	8	-18	1	·	·	41*	RORg counter=1.5*
Cc1cc(-c2sccc2Br)nc(-n2cccc2)n1	50*	·	0	·	-7	11*	23*	32*	27*
N#Cc1c(N)nc2c3c(sc(=N)c2c1N)NC(=O)CC3c1c(F)cccc1Cl (stereo not given)	58*	10	1	15	-34	17*	22*	30*	62*	RORg counter=2.9*
Cc1cc(C)nc(NC(=O)CSc2nc3cc(Cl)ccc3s2)n1	2	6	0	10	-4	-2	·	·	·
Cc1cccc(NC(=O)c2cnn3ccccc23)c1C	-3	3	0	5	-4	11*	1	4	·
COc1ccc2nc(NC(=O)c3cccc(N4C(=O)CCC4=O)c3)sc2c1	10	-2	0	·	·	0	·	·	·
COC(=O)c1c(-c2ccccc2)csc1NC(=O)c1ccco1	19*	2	0	-4	-15	17*	9.8*	14*	15
CC(C)Nc1nc(-c2ccncc2)nc(-c2ccccc2)c1C#N	40*	3	0	0	·	9.1*	43*	61*	14
CCCCc1oc2ccc(NS(C)(=O)=O)cc2c1C(=O)c1ccc(OCCCN(CCCC)CCCC)cc1	-7	·	·	·	·	·	·	·	·
CC(=O)Nc1ccc(NC(=O)C(C)OC(=O)/C(C#N)=C/c2ccc(N(C)C)cc2)cc1 (stereo not given)	18*	-7	0	26	·	17*	20*	37*	14*
COc1ccccc1Cc1c(-c2ccc(OC)c(OC)c2)nc2c(C)cc(Br)cn12	6	·	0	·	·	-2	·	·	·
COc1ccc(S(=O)(=O)N2CCCCCC2)cc1C(=O)Nc1ccc(C)cn1	101*	5	0	16	·	0	·	·	30*	RORg counter=0.79*
O=C(Nc1cccc(-c2csc(Nc3ccccc3)n2)c1)c1ccccc1	-4	11	0	12	-5	-1	·	·	·
CCCCCCNC(=O)C1CSCCS(=O)(=O)N1Cc1ccc(OC)cc1 (stereo not given)	-3	·	·	·	·	·	·	·	·
COC(=O)C1CN(Cc2ccc(F)cc2)CCS(=O)(=O)N1Cc1cn(CCOC(C)=O)nn1 (stereo not given)	-3	·	·	·	·	·	·	·	·
Oc1ccc(Oc2ccccc2F)c2cccnc12	6	·	·	·	·	·	·	·	·
COc1ccc2cc(C)c(SCC(=O)Nc3cc(C)on3)nc2c1	109*	-3	0	16	-3	34*	46*	64*	33*	RORg counter=i
